Hit rate of the full screen: of about 320,000 compounds, about 2,100 (0.66%) were called active.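 Rule for the calls: active = inhibition above the mean inhibition of all tested compounds plus 3 SD, set per campaign (cut at about 40% in these data); inactive = the rest.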 Many of the other results were omitted from the sample, so actives are more common in it than they were.

A word on the inhibition: it is the change of the read-out against control, counted positive when it falls.

Sequence of Induced myeloid leukemia cell differentiation protein Mcl-1 (Homo sapiens) (Q07820 whole entry, looked up): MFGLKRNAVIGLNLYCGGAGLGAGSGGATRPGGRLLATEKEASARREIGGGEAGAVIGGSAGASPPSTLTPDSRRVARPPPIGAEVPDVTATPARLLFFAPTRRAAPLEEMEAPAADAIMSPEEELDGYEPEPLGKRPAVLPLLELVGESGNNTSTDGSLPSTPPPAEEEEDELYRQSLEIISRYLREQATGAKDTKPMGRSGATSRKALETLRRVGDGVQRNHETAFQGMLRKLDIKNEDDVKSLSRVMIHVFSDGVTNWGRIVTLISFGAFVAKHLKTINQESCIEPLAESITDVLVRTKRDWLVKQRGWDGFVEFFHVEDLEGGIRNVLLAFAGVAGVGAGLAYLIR

The assay concerns the target Induced myeloid leukemia cell differentiation protein Mcl-1 (Homo sapiens) (UniProt Q07820). The assay is described as follows: inhibitors of MCL1 binding to BIM-BH3, primary screen, biochemical, fluorescence polarization (AID 2057).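 Note: 0% = DMSO wells and 100% = unlabeled Bim-BH3 peptide control; higher means more loss of mP so more displacement of Bim peptide.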 The following applies: GST-MCL1 / FITC-Bim-BH3 fluorescence polarization; at 10.9 µM; hits give high values. For orientation: Fluorescence polarisation rises when a labelled molecule tumbles more slowly, as on binding a larger partner.
For `COc1ccc(/C=N/NC(=O)c2ccncc2)cc1CN1CCCc2ccccc21`, the inhibition was 9.1% (inactive).
The value for `CS(=O)(=O)Nc1ccccc1N=C(c1ccccc1)c1ccccc1` was -1.05% (inactive); that for `Oc1cc2c(cc1O)CN(C(=S)NCCc1ccc(Cl)cc1)CCC2` was 34.4% (inactive).
The value for `O=[N+]([O-])c1cc([N+](=O)[O-])c(Oc2cc(F)cc(F)c2F)cc1NN1CCCCC1` was -1.7% (inactive); that for `Cc1cc2oc3ccc(NCCC4CCCN4C)cc3c(=O)c2cc1C` (stereo not drawn) was 41.8% (active).
For `COC(=O)c1c(NC(=O)c2ccc(S(=O)(=O)N3CCOCC3)cc2)sc2c1CCN(C(C)C)C2` the value was -0.44% (inactive); for `Cc1cc2ccccc2n1CCC(=O)O`, 49.7% (active).
In the case of `Cc1cc2ccccc2n1CCNC(=O)COc1ccc2ccccc2c1`, the inhibition is 2.6% (inactive).
As to `CS(=O)(=O)N(CC(=O)N1CCN(c2ccc(F)cc2)CC1)C1CCCCC1`, the inhibition was -4.24% (inactive).
Regarding `Cc1ccnc(NC(=O)c2ccoc2C)c1`, the inhibition was 42.1% (active).
Regarding `Cc1nn(-c2ccc([N+](=O)[O-])cc2)c(N)c1-c1ccccc1`, the inhibition is -34.6% (inactive).
Consider `CCOc1ncccc1C(=O)N(C)CC(=O)Nc1ccc(F)cc1`, for which the inhibition was -10.5% (inactive).
Consider `Cc1ccc(C(O)P(=O)(OC(C)C)c2ccc(N(C)C)cc2)cc1` (stereo not drawn), for which the inhibition was -0.54% (inactive).
The value for `COCCCNC(=O)CNC(=S)N(Cc1cc(OC)c(OC)c(OC)c1)C1CCCC1` was -4.92% (inactive).
As for `COC(=O)c1cc(OCC(=O)NC2CCCc3ccccc32)cc(C(=O)OC)c1` (stereo not drawn), the inhibition is 40.6% (active).
The value for `CN(C(=O)COC(=O)CNC(=O)C12CC3CC(CC(C3)C1)C2)c1ccccc1` was -5.29% (inactive); that for `COc1ccc2ccccc2c1CNCc1ccccn1` was 4.21% (inactive); that for `CC/C(C)=N/Nc1nc2sc3c(c2c(=O)[nH]1)CC(C)(C)OC3` was 85% (active).
With `O=C(c1cccnc1)N(c1cc2sc(=O)oc2c2ccccc12)S(=O)(=O)c1ccccc1`, the inhibition was 23.9% (inactive).
For `C=CCOc1cccc(C2C(C(=O)c3ccc(C)o3)=C(O)C(=O)N2c2nnc(C)s2)c1` (stereo not drawn) the value was 81.2% (active); for `COc1ccc(Cl)cc1C(=O)OCC(=O)NCc1cccs1`, -2.56% (inactive).
As for `CCOC(=O)N1CCN(C(=O)C(C)NC(=O)c2ccco2)CC1` (stereo not drawn), the inhibition is -1.38% (inactive).
The value for `O=C1c2ccccc2C(=O)c2c1cccc2N1CCN(Cc2ccccc2)CC1` was 7.86% (inactive); that for `COc1ccc(CNc2nc3c(c(=O)[nH]c(=O)n3C)n2Cc2ccccc2)cc1` was 5.54% (inactive); that for `COC(=O)CCCC1=CC2=CC(=O)C(C)(OC(=O)c3cccs3)C(=O)C2=CN1CC(C)C` (stereo not drawn) was 14.8% (inactive).
For `CN1C(=O)/C(=C/c2ccco2)SC1=Nc1cccc(C(=O)O)c1` the value was 44.5% (active); for `Cc1ccc(OCC(=O)Nc2ccccc2Sc2ccc(Cl)cc2)c([N+](=O)[O-])n1`, 3.45% (inactive); for `Cc1cc(-c2nnc(SCC(=O)Nc3ccc(S(N)(=O)=O)cc3)n2N)n[nH]1`, -7.81% (inactive).
For `Fc1cccc(Cl)c1CSc1ccc(-c2ccco2)nn1` the value was 17.6% (inactive); for `C[N+](C)(CCCCCC[N+](C)(C)CCCN1C(=O)c2cccc3cccc(c23)C1=O)CCCN1C(=O)c2cccc3cccc(c23)C1=O`, -10.5% (inactive); for `COc1ccc(Cl)cc1NC(=O)CCS(=O)(=O)c1ccc(Br)cc1`, 42.9% (active).
For `Cc1cccc(-c2c(NC(=O)c3ccco3)oc3ccc(Cl)cc3c2=O)c1`, the inhibition was -4.25% (inactive).
For the molecule `O=C(NCc1cccnc1)C12CC3CC(CC(C3)C1)C2`, the inhibition is 3.8% (inactive).
As for `Cc1ccsc1C(=O)NCCc1ccco1`, the inhibition was 7.13% (inactive).
The value for `COCc1c(N)c(C)nc(Cl)c1C#N` was 8.83% (inactive).
For the molecule `COc1ccc(NC(=O)CN(C)C(=O)c2cc(-c3ccc(C)o3)nc3ccccc23)cc1`, the inhibition is 4.98% (inactive).
For the molecule `COc1ccc(N(CC(=O)NC2CCCCC2)S(=O)(=O)c2c(C)[nH]c(=O)[nH]c2=O)cc1`, the inhibition was 5.18% (inactive).
For the molecule `Cc1cc(C)c2c(-n3cccc3)c(C(=O)NNS(=O)(=O)c3ccc(F)cc3)sc2n1`, the inhibition was 13.1% (inactive).
The value for `O=C(c1ccc(F)c(S(=O)(=O)N2CCOCC2)c1)N(CCc1ccccc1)Cc1ccccc1` was 32.4% (inactive); that for `C/C=C\C=C\C(=O)N1CC2(CC(c3cccc(NC(=O)/C(C)=C\C)c3)=NO2)C[C@H]1C(N)=O` (stereo partly drawn) was 0% (inactive); that for `CN1c2ccc(C=O)c3c(C=O)ccc(c23)N(C)C1(C)C` was 167% (active).
The value for `COc1ccc(CCNC(=O)CSCc2ccc(Br)cc2)cc1OC` was 13.2% (inactive).
The value for `COc1ccc(CNC(=O)c2cc3c(=O)n4ccccc4nc3n(CC3CCCO3)c2=N)cc1` (stereo not drawn) was 9.61% (inactive).
Regarding `Fc1ccc(CNc2nc3ccccc3n3nnnc23)cc1`, the inhibition was 60.1% (active).
With `CC12CCC(C(=O)N(c3cccc(Cl)c3)C1=O)C2(C)C` (stereo not drawn), the inhibition was 4.99% (inactive).
For `CC(=O)N1CCN(C(=O)c2cc(-c3ccc(C)o3)nc3ccccc23)CC1` the value was 7.28% (inactive); for `CN(C)c1ccc(Nc2c3c4c(cccc4n(C)c2=O)C(=O)c2ccccc2-3)cc1`, 55.2% (active); for `C=CCNC(=O)CSc1nc2scc(-c3ccco3)c2c(=O)n1CC=C`, -5.54% (inactive).
The value for `CCOc1ccccc1NC(=O)C1CCCN(S(=O)(=O)c2ccccc2)C1` (stereo not drawn) was -2.29% (inactive); that for `Cc1ccn2cc(-c3nonc3C)cc2c1` was 11.9% (inactive).
Consider `Cc1cc(C)cc(OCC(=O)Nc2ccc(N3CCOCC3)cc2N2CCOCC2)c1`, for which the inhibition is 1.14% (inactive).
`O=c1[nH]c(=S)[nH]c2[nH]c(=S)[nH]c12`: the inhibition was 92.7% (active).
Consider `COc1ccc(C2C=C(c3ccc(Br)cc3)Nc3nc(NS(C)(=O)=O)nn32)cc1` (stereo not drawn), for which the inhibition is 175% (active).
The value for `O=C(NC(=S)Nc1ccc(S(=O)(=O)N2CCOCC2)cc1)c1ccccc1[N+](=O)[O-]` was 14.4% (inactive).
For `O=c1ccc2c(-c3ccccc3S(=O)(=O)O)c3ccc(O)c(O)c3oc-2c1O` the value was 88.1% (active); for `CC(=O)Nc1ccc(Nc2cc(C)nc(Nc3ccc(NC(C)=O)cc3)n2)cc1`, -11.2% (inactive).
As to `COc1ccc(OCC(=O)NCCS(=O)(=O)N2CCN(c3ccc(F)cc3)CC2)cc1`, the inhibition was 2.8% (inactive).
For `Cc1ccc(S(=O)(=O)C(C#N)c2nc3ccccc3nc2N2CCCC2)cc1C` (stereo not drawn) the value was 75.8% (active); for `COc1ccc(-c2cc(C(=O)N(C)Cc3ccccc3)c3ccccc3n2)cc1`, -5.9% (inactive); for `CCOC(=O)c1oc2c(CN3CCN(CCO)CC3)c(O)c(CC)cc2c(=O)c1-c1nc2ccccc2s1`, -0.61% (inactive).
The value for `COc1ccccc1NC(=O)COC(=O)Cc1ccc(S(=O)(=O)N2CCCCC2)s1` was -0.05% (inactive); that for `CN(C)N=Nc1ccc2nc[nH]c2c1` was 2.69% (inactive).
For `Cc1nn(-c2cc(Cl)ccc2N)c(=O)c2ccccc12` the value was 0.14% (inactive); for `COc1ccc(/C(N)=N/OC(=O)CCCc2ccccc2)cc1`, -1.09% (inactive).
Consider `CCOC(=O)C(Cc1ccccc1)NC(=O)CCC(=O)c1ccc(OC)cc1` (stereo not drawn), for which the inhibition was 4.46% (inactive).
The value for `O=C(Cn1c(NCCO)nc2ccccc21)c1ccc(Cl)cc1Cl` was -2.09% (inactive).
Take `CCN(CC(=O)NCC(=O)Nc1cccc(C)c1C)Cc1ccccc1`: the inhibition is -6.88% (inactive).
The value for `Cc1ccc(S(=O)(=O)N[C@@H](Cc2ccccc2)C(=O)N2CCC(C(=O)N[C@H](C(=O)O)C(C)O)CC2)cc1` (stereo partly drawn) was -6.49% (inactive); that for `CCNC(=S)N(CCN(CC)CC)Cc1cc2cc3c(cc2[nH]c1=O)OCCO3` was 13.5% (inactive); that for `COc1cc(/C=N\Nc2ccc([N+](=O)[O-])cn2)ccc1OCC(=O)O` was -10.5% (inactive).
With `CCOc1ccc(C2C3=C(CCCC3=O)N(CC(=O)O)C3=C2C(=O)CCC3)cc1`, the inhibition is 17.6% (inactive).
The value for `C#CCNC(=O)[C@H](Cc1ccc(C(=O)c2ccccc2)cc1)NC(=O)OC(C)(C)C` was -1.48% (inactive); that for `CCCCC(NS(=O)(=O)c1ccc(C)cc1)C(=O)Oc1ccc2c3c(c(=O)oc2c1)CCC3` (stereo not drawn) was 1.03% (inactive); that for `O=C(Nc1nccs1)c1cc(S(=O)(=O)N2CCOCC2)c(Cl)cc1Cl` was 5.02% (inactive).
The value for `COC(=O)CCCCCN1C(=O)NC(c2ccc(-c3ccccc3)cc2)C(C(=O)OCc2ccccc2)=C1C` (stereo not drawn) was 6.48% (inactive); that for `Cc1c(Nc2cc(N3CCCC(C)C3)c3nonc3c2[N+](=O)[O-])c(=O)n(-c2ccccc2)n1C` (stereo not drawn) was -0.42% (inactive).
For `Cc1c(CN2CCCCC2)c(O)n(CCO)c(=O)c1C#N` the value was 18.2% (inactive); for `O=C(OCC1O[C@@H](OC(=O)c2cc(O)c(O)c(O)c2)[C@@H](OC(=O)c2cc(O)c(O)c(O)c2)[C@@H](OC(=O)c2cc(O)c(O)c(O)c2)[C@@H]1OC(=O)c1cc(O)c(O)c(O)c1)c1cc(O)c(O)c(O)c1` (stereo partly drawn), 74.8% (active); for `CC(C)(CNC(=O)Cc1ccc(Cl)cc1Cl)N1CCOCC1`, 4.7% (inactive).
With `Cn1cnc2c1c(=O)n(Cc1ccccc1C#N)c(=O)n2C`, the inhibition is 2.03% (inactive).
In the case of `COc1ccc(CCn2c(=N)c(C(=O)NCC3CCCO3)cc3c(=O)n4cccc(C)c4nc32)cc1OC` (stereo not drawn), the inhibition was 2% (inactive).
The value for `Cc1cc(C)n(-c2nnc(C)n2NC(=O)c2cccc(Cl)c2)n1` was -1.3% (inactive); that for `O=C(NC1CCCCC1)N1CCc2[nH]c3ccccc3c2C1` was 7.44% (inactive).
The value for `CCOC(=O)CNc1nc2ccccc2n2c(C)nnc12` was 6.27% (inactive); that for `CCOc1ccc(NC(=O)COc2ccc(C(=O)NC3CCCc4ccccc43)cc2OC)cc1` (stereo not drawn) was -23.3% (inactive); that for `Cc1ccc(OCC(=O)c2cc(C)n(Cc3ccco3)c2C)c([N+](=O)[O-])n1` was -1.45% (inactive).
Turning to `CN(c1ccc(OCC(=O)O)cc1)S(=O)(=O)c1ccc2ccccc2c1`, the inhibition was 15.4% (inactive).
As to `Cc1c(-c2ccccc2)nc(N)c(C#N)c1-c1cccs1`, the inhibition was 4.53% (inactive).

Source of the values: PubChem BioAssay AID2057 (The Scripps Research Institute Molecular Screening Center, 2009).
